Source: PubChem (The Scripps Research Institute Molecular Screening Center)
Shown are actives, neighbours in structure and some others; about 2.9% of the full set was active somewhere.
PLC-beta3 inh = inhibitors of human phospholipase C beta3; Q01970; Purified PLC-beta3, fluorogenic substrate, fluorescence; inhibition, % at 12.2 µM; actives 0.18% (n = 370,000); AID 720704; in the data active = inhibition above about 11%;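 also: 0% = median of compound wells on plate and 100% = full blocker control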
PLC-gamma1 inh = blocks human PLC-gamma1 enzyme activity; P19174; actives 0.84% (n = 370,000); purified PLC-gamma1, fluorogenic substrate, fluorescence; inhibition, % at 12.2 µM; AID 720700; in the data active = inhibition above about 9.5%
ADAM17 inh = inhibitors of human ADAM17 | recombinant ADAM17, EDANS/DABCYL FRET peptide cleavage | inhibition, % at 6.95 µM | actives 0.83% (n = 370,000);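 active = inhibition above the mean of compounds lying between control limits plus 3 SD, set per campaign, cut at about 8.5% in these data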;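 also: 0% = DMSO-only wells as the low control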
ADAM10 inh = inhibitors of human ADAM10. recombinant ADAM10, EDANS/DABCYL FRET peptide cleavage, 3 h. inhibition, % at 7 µM. actives 0.62% (n = 370,000);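 active = inhibition above a per-campaign cutoff equal to the mean of compounds falling between control-based bounds plus 3 SD, cut at about 20% in these data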;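 also: 0% = DMSO wells while the 100% control is not disclosed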
Target sequence (O14672 214-748 limits assumed): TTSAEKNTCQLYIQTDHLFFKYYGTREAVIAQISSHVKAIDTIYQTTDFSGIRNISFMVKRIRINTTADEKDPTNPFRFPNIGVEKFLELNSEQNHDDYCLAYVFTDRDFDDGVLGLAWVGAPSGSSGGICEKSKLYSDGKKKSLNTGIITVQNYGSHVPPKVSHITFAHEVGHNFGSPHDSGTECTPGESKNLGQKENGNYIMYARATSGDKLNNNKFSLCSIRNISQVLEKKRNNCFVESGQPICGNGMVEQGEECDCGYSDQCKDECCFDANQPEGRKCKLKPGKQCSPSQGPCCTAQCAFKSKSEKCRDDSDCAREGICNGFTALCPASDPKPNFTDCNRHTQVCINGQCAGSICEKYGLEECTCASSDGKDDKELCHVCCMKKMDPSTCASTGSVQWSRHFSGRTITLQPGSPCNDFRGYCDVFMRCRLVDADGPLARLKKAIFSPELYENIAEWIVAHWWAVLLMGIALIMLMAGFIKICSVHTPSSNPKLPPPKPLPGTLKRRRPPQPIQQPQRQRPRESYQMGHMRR
proKLK7 act = activators of human kallikrein-7 zymogen; AID 652039; activation, % at 7 µM; actives 0.9% (n = 370,000); purified proKLK7, EDANS-DABCYL substrate fluorescence; 100% is mature enzyme control, 0% vehicle; P49862;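 active = activation above the mean of all tested compounds plus 3 SD, computed per campaign excluding outliers beyond control limits, cut at about 13% in these data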
ADAM10 confirm = human ADAM10 inhibition, confirmation; ADAM10 QFRET peptide cleavage, EDANS fluorescence; inhibition, % at 6.95 µM; actives 1% (n = 2,100); shares compounds with ADAM10 inh; AID 743208;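 active = inhibition above about 20% chosen separately for each screening run, limit read from the data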;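 also: 0% = DMSO wells and 100% = marimastat wells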
ADAM17 ctr = ADAM17 inhibition, counter-screen for ADAM10 exosite hits; shares compounds with ADAM10 inh; ADAM17 QFRET peptide cleavage, EDANS fluorescence; inhibition, % at 6.95 µM; actives 0.5% (n = 2,100); AID 743214;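 active = mean triplicate inhibition above the solvent-only control wells' mean plus 3 SD, cut at about 12% in these data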;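 also: 0% = DMSO wells and 100% = marimastat wells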
ADAM10 counter = ADAM10 inhibition, counter-screen for ADAM17 exosite hits; shares compounds with ADAM17 inh; recombinant ADAM10, EDANS/DABCYL FRET peptide cleavage, 3 h; inhibition, % at 6.95 µM; actives 47% (n = 2,900);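 active = mean inhibition over the triplicate runs exceeds the activity threshold set in the earlier primary screen, cut at about 20% in these data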;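 also: 0% = DMSO wells and 100% = marimastat wells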
ADAM17 confirm = human ADAM17 inhibition, confirmation. inhibition, % at 6.95 µM. shares compounds with ADAM17 inh. recombinant ADAM17, EDANS/DABCYL QFRET peptide cleavage. actives 65% (n = 2,900). AID 743257;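 active = mean inhibition across replicates above the hit cutoff set in the primary screen, cut at about 8.5% in these data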;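 also: 0% = DMSO wells and 100% = marimastat wells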
* hit, by the source's call; . = not tested or not shown.

SMILES	PLC-beta3 inh	PLC-gamma1 inh	ADAM17 inh	ADAM10 inh	proKLK7 act	ADAM10 confirm	ADAM17 ctr	ADAM10 counter	ADAM17 confirm
COCCn1c(=O)c2ccccc2c2ccccc2c1=O	2	3	-1	7	-1	.	.	.	.
Cc1ccc(-c2nn(-c3ccccc3)cc2C=C2SC(=S)N(CCS(=O)(=O)O)C2=O)cc1	-5	-15	1	11	-1	.	.	.	.
CC(C)(C)OC(=O)NCc1ccccc1/C=C/S(=O)(=O)NCc1ccccc1	2	1	1	5	0	.	.	.	.
CC(=O)c1cccc(NC(=O)C(OC(=O)c2ccccc2NS(=O)(=O)c2cccs2)c2ccccc2)c1 (stereo not drawn)	-26	-22	10*	21*	-2	13	5	12	18*
O=C(NCCCc1ccccc1)[C@H](Cc1c[nH]c2ccccc12)NC1(C(=O)NCCc2c[nH]c3ccccc23)CCC1	0	6	16*	31*	.	10	3	30*	14*
CCNC(=O)N(C)[C@H]1C[C@H]2c3[nH]c4c(-c5ccc6c(c5)OCO6)cccc4c3CCN2C(=O)[C@H]1[C@H](C)O	-36	-24	-12	-33	1	.	.	.	.
COc1ccc(NC2=NC(=S)N(c3ccccc3C)C23CCCCC3)cc1	2	5	1	4	0	.	.	.	.
COC(=O)c1ccc2nc(-c3ccc(F)cc3)c(CC3CCCCC3)n2c1	-26	-15	-7	-21	0	.	.	.	.
Cc1ccccc1-n1c(SCC(=O)N/N=C/C=C/c2ccccc2[N+](=O)[O-])nc2ccccc2c1=O	5	5	10.0*	23*	0	5	1	18	12*
CC(C)(C)c1ccc(OCCCN2CCC(C(O)(c3ccccc3)c3ccccc3)CC2)cc1	-3	2	3	3	0	.	.	.	.
COc1cccc(-c2oc3c(c2-c2ccc(Br)nc2)C(O)CCC3)c1 (stereo not drawn)	-23	-15	-9	-28	2	.	.	.	.
O=c1[nH]c(SCc2ccc(OC(F)(F)F)cc2)nc2c1CCC2	1	-1	-6	-8	0	.	.	.	.
CCOC(=O)C1=CCN(S(=O)(=O)c2ccccc2Cl)C1c1ccc(Cl)c(Cl)c1 (stereo not drawn)	1	6	15*	21*	0	6	2	8	4
CCOC(=O)c1ccc[n+](C(C)C(=O)c2ccc(-c3ccccc3)cc2)c1 (stereo not drawn)	-14	-17	-2	-5	0	.	.	.	.
NC(CCc1ccccc1)c1csc(NC(=O)NCCc2ccccc2)n1 (stereo not drawn)	-1	4	0	1	1	.	.	.	.
COC(=O)[C@]12C[C@H](CC(=O)NCCc3ccccc3OC)C(=O)N(Cc3cccc4ccccc34)C1=C[C@H](C(C)C)O[C@@H]2C1CC1	3	1	11*	22*	0	8	2	27*	17*
COc1ccc(NCC(=O)N/N=C/c2c(C)nn(Cc3ccccc3)c2Cl)cc1	-1	-2	1	7	-1	.	.	.	.
COc1ccc(C(=O)NC(=S)Nc2ccc(NC(=O)c3ccco3)cc2)cc1[N+](=O)[O-]	3	2	-2	-10	1	.	.	.	.
CC(C)(N[C@@H](Cc1c[nH]c2ccccc12)C(=O)NCC(c1ccccc1)c1ccccc1)C(=O)NC1CCCCC1	2	2	9.9*	21*	.	8	3	40*	19*
N#Cc1c(Cl)nc(N/N=C/c2ccccc2)c(Cl)c1Cl	-25	-21	9.1*	23*	0	31*	15*	-121	-24
CCn1cc([N+](=O)[O-])c(C(=O)N2N=C(c3ccc4ccccc4c3)CC2c2ccccc2O)n1 (stereo not drawn)	3	2	9.1*	24*	-1	8	2	33*	18*
S=c1nc(-c2sccc2OCc2ccc(Cl)cc2Cl)[nH][nH]1	-13	-10	11*	20*	-1	9	4	10	13*
COC(=O)[C@]12C[C@H](CC(=O)NCCCCc3ccccc3)C(=O)N(Cc3ccco3)C1=C[C@H](COCc1ccccc1)O[C@@H]2C	-3	-2	2	7	0	.	.	.	.
Cc1cccc(NC(=O)c2nc[nH]c2C(=O)N(C)Cc2ccccc2)c1	5	7	9.4*	21*	0	2	0	10	7
Cc1noc(C)c1COc1ccc(C(=O)OCc2nnc(-c3ccc(Cl)cc3)o2)cc1	-1	12*	12*	22*	0	2	1	21*	14*
SMILES	PLC-beta3 inh	PLC-gamma1 inh	ADAM17 inh	ADAM10 inh	proKLK7 act	ADAM10 confirm	ADAM17 ctr	ADAM10 counter	ADAM17 confirm
O=C1Cc2cc(S(=O)(=O)Nc3ccc(N4CCOCC4)cc3)ccc2N1	-6	0	1	-5	-1	.	.	.	.
CC(C)(C)OC(=O)N1CCC(N[C@@H](Cc2c[nH]c3ccccc23)C(=O)NCCc2c[nH]c3ccccc23)(C(=O)NC2CCCCC2)CC1	1	4	9.2*	26*	.	9	2	29*	15*
COc1ccc(-c2nnn3c2C2c4cc(-c5cccc(F)c5)ccc4CCN2C(=O)C3)cc1 (stereo not drawn)	-2	-2	-4	-10	0	.	.	.	.
O=C(c1ccncc1)N1N=C(c2ccc(Br)cc2)CC1c1ccccc1O (stereo not drawn)	-5	4	7	13	0	.	.	.	.
Cc1cc(C)cc(NC(=O)C(OC(=O)c2cccs2)c2ccccc2)c1 (stereo not drawn)	2	1	11*	21*	-1	5	2	11	8
CCOC(=O)c1c(-c2ccccc2)csc1NC(=O)CSc1nc(N)cc(N)n1	6	6	13*	26*	1	5	1	11	9.8*
Cc1ccccc1NC(C)C(=O)N/N=C/c1ccccc1OCc1cccc(Br)c1 (stereo not drawn)	-2	-2	9.7*	24*	-1	17	6	16	14*
COc1ccc(NC(C)C(=O)N/N=C/c2ccccc2OCc2cccc(Br)c2)cc1 (stereo not drawn)	-6	-3	8.8*	21*	0	11	3	48*	22*
COc1ccc(S(=O)(=O)N(C)CC(=O)Nc2ccc(C(N)=O)cc2)cc1OC	-1	1	-2	-5	0	.	.	.	.
